# Test results taken from PubChem BioAssay (NCATS).
# Records with an inconclusive call do not appear. Entries that show only a call come without a potency. Calls of active or inactive are those of the source. The call rests on the fitted dose curve; in most records, active means well fitted inhibition curve with a large enough effect; inconclusive means small, poorly fitted or top-dose-only effect; inactive means flat fitted curve, though single readings scatter.
# Target: Calcium and integrin-binding protein 1 (Homo sapiens) (UniProt Q99828)
# Experiment: Primary qHTS for Identification of Calcium Integrin Binding Protein 1 (CIB1) Competitor (AID 1508620);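 further: GST tagged CIB1 binding a fluorescein labelled alphaIIb integrin peptide tracer; top concentration of the series differs between compounds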
# Conditions: CIB1-GST / FITC-alphaIIb peptide fluorescence polarization; series mostly up to 114 µM
# Method in brief: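 CIB1-GST (1 uM final) and compound incubated 15 min at room temperature before adding FITC-alphaIIb peptide tracer (100 nM final). Competition for binding read by fluorescence polarization (ex 480, em 540) after another 15 min at room temperature.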
# Sequence of Calcium and integrin-binding protein 1 (Homo sapiens) (Q99828 whole entry, looked up): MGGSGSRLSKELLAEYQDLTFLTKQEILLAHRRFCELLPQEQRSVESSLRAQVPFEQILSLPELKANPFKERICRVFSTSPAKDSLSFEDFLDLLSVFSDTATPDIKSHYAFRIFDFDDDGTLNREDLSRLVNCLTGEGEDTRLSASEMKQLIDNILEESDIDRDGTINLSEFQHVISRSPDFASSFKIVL
row,Structure (SMILES),Potency
1,COc1ccc(-c2nnc3n2N=C(c2cccc(OC)c2)CS3)cc1,inactive
2,Cc1ccc(NS(=O)(=O)c2cc3c(cc2Cl)NC(=O)CO3)cc1Cl,inactive
3,Cc1cc(C)nc(NC(=S)N2CCN(c3cccc4nccn34)CC2)c1,inactive
4,O=C(Nc1nnc(-c2ccco2)o1)c1ccncc1,inactive
5,O=C1Nc2ccccc2C12CC2c1cc(Cl)c(O)c(Cl)c1 (stereo not given),inactive
6,COc1ccc(C(=O)O)cc1COc1ccc(NC(C)=O)cc1,inactive
7,Cc1ccc(NS(=O)(=O)c2ccc3c(c2)N(C)CCO3)cc1C,inactive
8,Cc1ccc(CNc2ncnc3cc(-c4ccc5c(c4)OCO5)ccc23)o1,inactive
9,CC(C)(C)c1cccc(-n2cnc3cc(C(=O)N4CCCCC4)ccc32)c1,inactive
10,COc1cccc(C2=Nn3c(nnc3-c3ccc(OC)c(OC)c3)SC2)c1,inactive
11,COc1cccc(-c2csc(N3CCC(C(N)=O)CC3)n2)c1,inactive
12,CCOC(=O)c1ccc(-n2cnc3cc(C(=O)N4CCCCC4)ccc32)cc1,inactive
13,COc1ccc(CNc2ccc(N3CCN(C(C)=O)CC3)cc2)cc1OC,inactive
14,Fc1cccc(CNc2ncnc3ccc(-c4cccnc4)cc23)c1,inactive
15,CCNc1cccc(S(=O)(=O)N2CCCN(S(=O)(=O)c3ccc4c(c3)OCCO4)CC2)c1,inactive
16,Cc1cc(C)n2ncc(C(=O)Nc3ccc(Cl)c(Cl)c3)c2n1,inactive
17,c1nc(NC[C@@H]2CCCO2)c2cc(-c3ccc4c(c3)OCO4)ccc2n1,inactive
18,FC(F)(F)c1cc(N2CCN(C(=S)Nc3cc(Cl)ccn3)CC2)cc(C(F)(F)F)c1,inactive
19,CC(=O)Nc1sc2c(c1-c1ccco1)CCNC2,inactive
20,Oc1cc(NCc2ccc(F)cc2)cc2cccnc12,inactive

row,Structure (SMILES),Potency
1,Cc1ccc(C)n1-c1cccc(-c2nn[nH]n2)c1,inactive
2,COc1ccc(C2Nc3ccccc3C(=O)N2Cc2ccc(-c3ccccc3)cc2)cc1COc1ccc(NC(C)=O)cc1 (stereo not given),inactive
3,O=C(c1ccccc1O)N(Cc1cccs1)Cc1cccs1,inactive
4,Cc1cc(C)nc(NC(=S)N2CCN(c3cncc4ccccc34)CC2)c1,inactive
5,Fc1c(-c2ccc3ncnc(NCc4cccs4)c3c2)ccc2c1OCO2,inactive
6,Fc1cnc(-c2ccccc2C(F)F)nc1NCC1CCN(c2cnccn2)C1 (stereo not given),inactive
7,N#Cc1ccc(C[C@H](C(=O)O)N2C(=O)c3ccc(C(=O)O)cc3C2=O)cc1,inactive
8,Cc1c(C(=O)OCc2ccco2)[nH]c2c1C(=O)CC(c1ccco1)C2 (stereo not given),inactive
9,COCCNc1cc2c(cc1[S+](=O)([O-])Nc1ccc(C)c(C)c1)CCC(=O)N2,inactive
10,O=C(Nc1ccc(-c2nc3ccccc3[nH]2)cc1)c1ccc2c(c1)OCCO2,inactive
11,COc1cc(N2C(=O)c3ccccc3C2=O)c2ncccc2c1,inactive
12,Cc1ccc(NS(=O)(=O)c2cc3c(cc2F)NC(=O)CC3)cc1C,inactive
13,Cc1nc(C)c(-c2ccc3ncnc(NCCc4cnc[nH]4)c3c2)s1,inactive
14,COc1cc(F)c(S(=O)(=O)N2CCCN(S(=O)(=O)c3cccc(N)c3)CC2)c(F)c1,inactive
15,O=C(O)CNc1cccc(-c2nn3c(=O)cc(N4CCNCC4)nc3s2)c1,inactive
16,Cn1nnnc1Sc1ncnc2scc(-c3cnc(N)nc3)c12,inactive
17,COc1cc(Nc2nc(-c3ccncc3)nc3ccccc23)ccc1Cl,inactive
18,O=C1c2ccccc2C(=O)N1c1ccc2ccccc2n1,inactive
19,CC(=O)Nc1sc2c(c1-c1cnn(C(C)=O)c1)CCNC2,inactive
20,O=C1Nc2ccccc2/C1=C\c1ccc([N+](=O)[O-])cc1,inactive
